Test results from PubChem BioAssay (EPA / NIEHS).
Active and inactive are the calls of the source. The calls were made as follows: active = hit-call score of the fitted dose curve at least 0.9, where 1 is the maximum; inactive = score below 0.9.

What follows are molecules tested on Monokine induced gamma interferon (MIG), CXCL9 (gene 4283) (assay: BSK_CASM3C_MIG: BioMAP Diversity Plus: CASM3C Assay for Monokine induced gamma interferon (MIG) Biomarker Activity (AID 2283048;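 also: MIG protein level measured by ELISA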)). Conditions: primary human coronary artery smooth muscle cells; actives raise or lower the signal.
O=P(Oc1ccccc1)(Oc1ccccc1)Oc1ccccc1 was tested, and the outcome was “inactive”. In the case of N#Cc1cc([N+](=O)[O-])ccc1N, the outcome is reported as “inactive”. In the case of ClC(Cl)c1ccccc1, the outcome is reported as “inactive”. In the case of Cc1ccc2c(c1N)C(=O)c1ccccc1C2=O, the outcome is reported as “inactive”. CCNc1nc(Cl)nc(NC(C)(C)C)n1 was tested, and the outcome was “inactive”. With O=C(O)C(Cl)Cl the outcome was “inactive”. CCCCC(CC)COP(=O)(Oc1ccccc1)Oc1ccccc1 (stereo unspecified) was tested, and the outcome was “inactive”. For OCC(F)(F)OC(F)(F)C(F)(F)OC(F)(F)CO, the outcome was “inactive”. For c1cc2c3c(cccc3c1)CC2, the outcome was “inactive”. In the case of COP(N)(=S)OC, the outcome is reported as “inactive”. With CCCCC(CC)COC(=O)c1c(Br)c(Br)c(Br)c(Br)c1C(=O)OCC(CC)CCCC (stereo unspecified) the outcome was “inactive”. For O=C(O)C(F)(F)OC(F)(F)C(F)(F)OC(F)(F)C(=O)O, the outcome was “inactive”. With O=P1(N(CCCl)CCCl)NCCCO1 (stereo unspecified) the outcome was “inactive”. For N#Cc1c(-c2ccc(Cl)cc2)[nH]c(C(F)(F)F)c1Br, the AC50 was 11.5 µM (active). For O=P(OCC(Br)CBr)(OCC(Br)CBr)OCC(Br)CBr (stereo unspecified), the outcome was “inactive”. In the case of C=CC(=O)OCC(CC)(COC(=O)C=C)COC(=O)C=C, the AC50 is reported as 2.82 µM (active). For O=C(O)C=CC(F)(C(F)(F)F)C(F)(F)F, the outcome was “inactive”. With OCC1CO1 (stereo unspecified) the outcome was “inactive”. In the case of CC(Cl)CN(C)C (stereo unspecified), the outcome is reported as “inactive”. In the case of CCOP(=S)(NC(C)C)Oc1ccccc1C(=O)OC(C)C (stereo unspecified), the outcome is reported as “inactive”. In the case of CCOS(=O)(=O)OCC, the outcome is reported as “inactive”. CCC(C)(C)c1ccc(O)cc1 was tested, and the outcome was “inactive”. Cc1c([N+](=O)[O-])cc2c(c1[N+](=O)[O-])C(C)(C)CC2(C)C was tested, and the outcome was “inactive”. With CCCN(CCC)c1c([N+](=O)[O-])cc(C(C)C)cc1[N+](=O)[O-] the outcome was “inactive”. Cc1cccc(N)c1 was tested, and the outcome was “inactive”. With c1ccc2c(c1)Nc1ccccc1S2 the outcome was “inactive”. For CC(Cl)(Cl)C(=O)O, the outcome was “inactive”. For O=S(=O)(F)C(F)(F)C(F)(F)C(F)(F)C(F)(F)C(F)(F)C(F)(F)C(F)(F)C(F)(F)F, the outcome was “inactive”.

The molecules below were run on serum amyloid A (SAA), SAA1 (gene 6288) (assay: BSK_CASM3C_SAA: BioMAP Diversity Plus: CASM3C Assay for serum amyloid A (SAA) Biomarker Activity (AID 2283049;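 also: SAA protein level quantified by ELISA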)). Conditions: primary human coronary artery smooth muscle cells; actives raise or lower the signal.
O=P(Oc1ccccc1)(Oc1ccccc1)Oc1ccccc1 was tested, and the outcome was “inactive”. For N#Cc1cc([N+](=O)[O-])ccc1N, the outcome was “inactive”. With ClC(Cl)c1ccccc1 the outcome was “inactive”. In the case of Cc1ccc2c(c1N)C(=O)c1ccccc1C2=O, the outcome is reported as “inactive”. CCNc1nc(Cl)nc(NC(C)(C)C)n1 was tested, and the outcome was “inactive”. For O=C(O)C(Cl)Cl, the outcome was “inactive”. For CCCCC(CC)COP(=O)(Oc1ccccc1)Oc1ccccc1 (stereo unspecified), the outcome was “inactive”. In the case of OCC(F)(F)OC(F)(F)C(F)(F)OC(F)(F)CO, the outcome is reported as “inactive”. In the case of c1cc2c3c(cccc3c1)CC2, the outcome is reported as “inactive”. COP(N)(=S)OC was tested, and the outcome was “inactive”. For CCCCC(CC)COC(=O)c1c(Br)c(Br)c(Br)c(Br)c1C(=O)OCC(CC)CCCC (stereo unspecified), the AC50 was 14.7 µM (active). For O=C(O)C(F)(F)OC(F)(F)C(F)(F)OC(F)(F)C(=O)O, the outcome was “inactive”. O=P1(N(CCCl)CCCl)NCCCO1 (stereo unspecified) was tested, and the outcome was “inactive”. With N#Cc1c(-c2ccc(Cl)cc2)[nH]c(C(F)(F)F)c1Br the AC50 was 6.57 µM (active). In the case of O=P(OCC(Br)CBr)(OCC(Br)CBr)OCC(Br)CBr (stereo unspecified), the outcome is reported as “inactive”. C=CC(=O)OCC(CC)(COC(=O)C=C)COC(=O)C=C was tested, and the AC50 was 0.624 µM (active). With O=C(O)C=CC(F)(C(F)(F)F)C(F)(F)F the outcome was “inactive”. OCC1CO1 (stereo unspecified) was tested, and the outcome was “inactive”. For CC(Cl)CN(C)C (stereo unspecified), the outcome was “inactive”. For CCOP(=S)(NC(C)C)Oc1ccccc1C(=O)OC(C)C (stereo unspecified), the outcome was “inactive”. In the case of CCOS(=O)(=O)OCC, the outcome is reported as “inactive”. For CCC(C)(C)c1ccc(O)cc1, the outcome was “inactive”. For Cc1c([N+](=O)[O-])cc2c(c1[N+](=O)[O-])C(C)(C)CC2(C)C, the outcome was “inactive”. With CCCN(CCC)c1c([N+](=O)[O-])cc(C(C)C)cc1[N+](=O)[O-] the outcome was “inactive”. For Cc1cccc(N)c1, the outcome was “inactive”. For c1ccc2c(c1)Nc1ccccc1S2, the outcome was “inactive”. For CC(Cl)(Cl)C(=O)O, the outcome was “inactive”. With O=S(=O)(F)C(F)(F)C(F)(F)C(F)(F)C(F)(F)C(F)(F)C(F)(F)C(F)(F)C(F)(F)F the outcome was “inactive”.
